Several values for one entry are separate records, joined by “and”; a condition that tells them apart may be missing. Identical values can stand only once. Records with an inconclusive call do not appear. The source holds several records for some structures; these can differ, active in one and inactive in another. Activity calls are given as the source filed them. How the source made its calls, unless noted: active means hit-call score of the fitted dose curve at least 0.9, where 1 is the maximum; inactive means score below 0.9.
Tests used:
[1] = target: human RAR-related Orphan Receptor gamma (RORg), RORC (gene 6097) (UniProt P51449); experiment: ATG_RORg_TRANS: Attagene TRANS-FACTORIAL HepG2 Assay for human RAR-related Orphan Receptor gamma (RORg) (AID 2283011; active means hit-call score of the fitted dose curve at least 0.9, where 1 is the maximum;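 on AC50: potency for induction of reporter transcripts above DMSO so activators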)
human RAR-related Orphan Receptor gamma (RORg), RORC (gene 6097), sequence (P51449 whole entry, looked up, the tested form may be a part): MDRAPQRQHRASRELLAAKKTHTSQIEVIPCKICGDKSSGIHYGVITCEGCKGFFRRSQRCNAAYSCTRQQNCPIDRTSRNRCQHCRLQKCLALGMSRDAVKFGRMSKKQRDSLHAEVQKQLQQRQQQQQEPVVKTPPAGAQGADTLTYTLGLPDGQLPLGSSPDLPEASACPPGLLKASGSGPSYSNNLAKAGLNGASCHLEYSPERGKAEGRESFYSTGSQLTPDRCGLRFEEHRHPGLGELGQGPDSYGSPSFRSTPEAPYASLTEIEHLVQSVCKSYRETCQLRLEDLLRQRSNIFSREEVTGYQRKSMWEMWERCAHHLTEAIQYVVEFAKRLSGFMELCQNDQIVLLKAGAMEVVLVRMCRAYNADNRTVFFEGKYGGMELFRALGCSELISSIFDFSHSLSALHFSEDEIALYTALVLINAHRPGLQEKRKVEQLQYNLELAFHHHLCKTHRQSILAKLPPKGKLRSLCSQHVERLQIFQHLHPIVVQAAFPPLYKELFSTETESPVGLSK
Procedure, shortened: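 HepG2 cells transiently transfected with GAL4-UAS reporter units and chimeric RORg-Gal4 construct; after 24 h chemical exposure, reporter mRNA measured by RT-PCR with fluorescent capillary electrophoresis, gain of signal fitted against DMSO.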

[2] = target: Retinoic acid receptor RXR-alpha (Homo sapiens) (UniProt P19793); experiment: ATG_RXRa_TRANS: Attagene TRANS-FACTORIAL HepG2 Assay for human Retinoid X Receptor alpha (RXRa) (AID 2283012; active means hit-call score of the fitted dose curve at least 0.9, where 1 is the maximum)
Retinoic acid receptor RXR-alpha (Homo sapiens), sequence (P19793 whole entry, looked up, the tested form may be a part): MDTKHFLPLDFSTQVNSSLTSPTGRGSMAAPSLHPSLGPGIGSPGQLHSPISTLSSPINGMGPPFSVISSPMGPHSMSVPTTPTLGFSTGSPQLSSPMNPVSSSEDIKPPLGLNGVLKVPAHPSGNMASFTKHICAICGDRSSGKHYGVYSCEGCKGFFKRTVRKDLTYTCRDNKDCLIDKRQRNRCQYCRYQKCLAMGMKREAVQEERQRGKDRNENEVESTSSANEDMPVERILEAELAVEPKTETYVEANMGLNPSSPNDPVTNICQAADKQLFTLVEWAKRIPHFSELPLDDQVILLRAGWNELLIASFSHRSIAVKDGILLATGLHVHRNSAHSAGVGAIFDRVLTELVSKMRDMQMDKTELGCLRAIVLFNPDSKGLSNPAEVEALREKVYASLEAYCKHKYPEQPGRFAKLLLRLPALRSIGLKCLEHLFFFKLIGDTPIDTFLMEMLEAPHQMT
Procedure, shortened: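 HepG2 cells transiently transfected with GAL4-UAS reporter units and chimeric RXRa-Gal4 protein, treated 24 h. Reporter mRNA measured by RT-PCR, fluorescent labelling, HpaI digestion and capillary electrophoresis. Induction fitted against DMSO.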

[3] = target: human Retinoid X Receptor beta (RXRb), RXRB (gene 6257) (UniProt P28702); experiment: ATG_RXRb_TRANS: Attagene TRANS-FACTORIAL HepG2 Assay for human Retinoid X Receptor beta (RXRb) (AID 2283013; active means hit-call score of the fitted dose curve at least 0.9, where 1 is the maximum)
human Retinoid X Receptor beta (RXRb), RXRB (gene 6257), sequence (P28702 whole entry, looked up, the tested form may be a part): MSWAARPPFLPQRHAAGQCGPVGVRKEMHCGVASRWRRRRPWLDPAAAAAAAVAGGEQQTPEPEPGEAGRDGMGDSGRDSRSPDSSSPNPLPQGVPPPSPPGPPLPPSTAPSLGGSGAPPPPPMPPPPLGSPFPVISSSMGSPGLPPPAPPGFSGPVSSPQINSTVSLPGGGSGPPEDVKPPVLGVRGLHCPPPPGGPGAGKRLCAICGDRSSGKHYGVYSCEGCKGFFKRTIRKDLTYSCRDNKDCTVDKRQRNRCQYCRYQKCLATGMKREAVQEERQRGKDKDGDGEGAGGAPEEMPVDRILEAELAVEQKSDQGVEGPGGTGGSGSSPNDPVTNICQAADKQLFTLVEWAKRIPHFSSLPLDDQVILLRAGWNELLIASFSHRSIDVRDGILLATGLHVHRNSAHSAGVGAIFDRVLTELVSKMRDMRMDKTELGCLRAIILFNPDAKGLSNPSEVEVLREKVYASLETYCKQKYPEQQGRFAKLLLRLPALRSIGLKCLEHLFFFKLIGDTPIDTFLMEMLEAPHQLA
Procedure, shortened: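 HepG2 cells were transiently transfected with multiplexed GAL4-UAS reporters and a chimeric RXRb-Gal4 construct, then exposed for 24 h. Reporter mRNA was quantified by RT-PCR, FAM labeling, HpaI digestion and capillary electrophoresis; gain of signal was scored against DMSO.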

[4] = read-out: E-selectin (Homo sapiens) (UniProt P16581); experiment: BSK_3C_Eselectin: BioMAP Diversity Plus: 3C Assay for Eselectin Biomarker Activity (AID 2283015); settings: primary human endothelial cells (HUVEC); actives raise or lower the signal
Procedure, shortened: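 Primary human umbilical vein endothelial cells (3C system), read 24 h after compound addition; E-selectin measured by ELISA. Bidirectional curve fitting against DMSO baseline; cytotoxicity by parallel SRB total-protein staining.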

[5] = read-out: Interleukin-1 alpha (IL1a), IL1A (gene 3552); experiment: BSK_BE3C_IL1a: BioMAP Diversity Plus: BE3C Assay for Interleukin-1 alpha (IL1a) Biomarker Activity (AID 2283016); settings: primary human bronchial epithelial cells; actives raise or lower the signal
Procedure, shortened: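 Human primary bronchial epithelial cells, 24 h chemical exposure; IL-1a quantified by ELISA, fitted bidirectionally against DMSO. Cytotoxicity assessed in parallel by SRB total-protein staining at the time of measurement.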

[6] = read-out: Monocyte Chemoattractant Protein-1 (MCP1), CCL2 (gene 6347); experiment: BSK_3C_MCP1: BioMAP Diversity Plus: 3C Assay for Monocyte Chemoattractant Protein-1 (MCP1) Biomarker Activity (AID 2283017); settings: primary human endothelial cells (HUVEC); actives raise or lower the signal
Procedure, shortened: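 Human umbilical vein endothelial cells (3C system) exposed to chemicals for 24 h; MCP-1 quantified by ELISA against the DMSO baseline with bidirectional fitting, and parallel SRB staining used to assess cytotoxicity.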

[7] = read-out: Monocyte Chemoattractant Protein-1 (MCP1), CCL2 (gene 6347); experiment: BSK_4H_MCP1: BioMAP Diversity Plus: 4H Assay for Monocyte Chemoattractant Protein-1 (MCP1) Biomarker Activity (AID 2283018); settings: primary human endothelial cells (HUVEC); actives raise or lower the signal
Procedure, shortened: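 Human umbilical vein endothelial cells (4H system) exposed to chemicals for 24 h in 96-well format. MCP-1 measured by ELISA; bidirectional fitting against DMSO, with SRB total-protein staining in parallel cultures for cytotoxicity.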

[8] = read-out: Human Leukocyte Antigen - DR isotype (HLADR), HLA-DRA (gene 3122); experiment: BSK_3C_HLADR: BioMAP Diversity Plus: 3C Assay for Human Leukocyte Antigen - DR isotype (HLADR) Biomarker Activity (AID 2283019); settings: primary human endothelial cells (HUVEC); actives raise or lower the signal
Procedure, shortened: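 HUVEC monoculture, HLA-DR measured by ELISA 24 h after chemical dosing. Fitted bidirectionally against DMSO baseline; parallel SRB staining assessed cytotoxicity, with 3C proliferation read by SRB at 48 h.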

[9] = target: human Thyroid Receptor alpha (THRa1), THRA (gene 7067) (UniProt P10827); experiment: ATG_THRa1_TRANS: Attagene TRANS-FACTORIAL HepG2 Assay for human Thyroid Receptor alpha (THRa1) (AID 2283014; active means hit-call score of the fitted dose curve at least 0.9, where 1 is the maximum)
human Thyroid Receptor alpha (THRa1), THRA (gene 7067), sequence (P10827 whole entry, looked up, the tested form may be a part): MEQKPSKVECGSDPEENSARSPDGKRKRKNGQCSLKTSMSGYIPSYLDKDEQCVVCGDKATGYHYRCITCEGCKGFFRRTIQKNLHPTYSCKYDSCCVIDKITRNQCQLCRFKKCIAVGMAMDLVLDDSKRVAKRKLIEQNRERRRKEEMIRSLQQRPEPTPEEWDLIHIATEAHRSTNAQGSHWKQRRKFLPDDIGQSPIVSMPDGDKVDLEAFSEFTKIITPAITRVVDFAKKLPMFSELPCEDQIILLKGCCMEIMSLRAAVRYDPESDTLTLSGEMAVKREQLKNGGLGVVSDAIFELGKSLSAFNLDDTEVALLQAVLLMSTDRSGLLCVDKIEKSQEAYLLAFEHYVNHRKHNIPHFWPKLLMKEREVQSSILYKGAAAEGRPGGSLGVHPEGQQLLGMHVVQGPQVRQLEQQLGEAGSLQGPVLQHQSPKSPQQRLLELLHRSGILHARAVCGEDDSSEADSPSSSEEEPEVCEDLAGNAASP
Procedure, shortened: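 HepG2 cells transiently transfected with chimeric NR-Gal4 and GAL4-UAS reporter units, dosed 24 h. Reporter mRNA quantified by RT-PCR, fluorescent labeling, HpaI digestion and capillary electrophoresis; gain-of-signal fit versus DMSO.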

[10] = read-out: Interleukin-8 (IL8), CXCL8 (gene 3576); experiment: BSK_3C_IL8: BioMAP Diversity Plus: 3C Assay for Interleukin-8 (IL8) Biomarker Activity (AID 2283020); settings: primary human endothelial cells (HUVEC); actives raise or lower the signal
Procedure, shortened: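 Primary human umbilical vein endothelial cells were dosed for 24 h. IL-8 was quantified by ELISA and fitted bidirectionally against DMSO. Cytotoxicity was assessed in parallel cultures by SRB staining at 560 nm.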

Measured: AC50

E-selectin (Homo sapiens), sequence (P16581 whole entry, looked up): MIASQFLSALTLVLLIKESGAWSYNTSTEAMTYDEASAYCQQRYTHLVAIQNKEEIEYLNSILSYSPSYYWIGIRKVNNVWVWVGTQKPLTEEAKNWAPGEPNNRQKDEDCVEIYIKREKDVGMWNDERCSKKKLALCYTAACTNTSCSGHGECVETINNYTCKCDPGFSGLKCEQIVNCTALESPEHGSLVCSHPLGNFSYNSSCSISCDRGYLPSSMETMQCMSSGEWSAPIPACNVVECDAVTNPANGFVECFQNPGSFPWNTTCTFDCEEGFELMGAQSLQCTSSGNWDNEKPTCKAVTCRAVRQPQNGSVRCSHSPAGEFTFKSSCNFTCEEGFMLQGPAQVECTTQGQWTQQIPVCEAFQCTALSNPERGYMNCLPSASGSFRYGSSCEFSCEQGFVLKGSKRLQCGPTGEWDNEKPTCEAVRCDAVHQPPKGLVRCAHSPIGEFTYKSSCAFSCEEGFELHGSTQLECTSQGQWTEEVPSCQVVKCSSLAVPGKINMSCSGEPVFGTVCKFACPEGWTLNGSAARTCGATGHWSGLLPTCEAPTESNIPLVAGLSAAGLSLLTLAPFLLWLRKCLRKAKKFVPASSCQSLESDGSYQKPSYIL

OCCOCCO
not listed: [9] | [10]
inactive: all other assays above

CCNS(=O)(=O)C(F)(F)C(F)(F)C(F)(F)C(F)(F)C(F)(F)C(F)(F)C(F)(F)C(F)(F)F
inactive: [1] | [2] | [3] | [9] | [4] | [5] | [6] | [7] | [8]
active: [5] 44.5 µM and 21.9 µM | [6] 51.4 µM | [7] 30 µM | [8] 14.6 µM and 6.07 µM

COC(=O)c1ccccc1N
not listed: [2] | [10]
inactive: all other assays above

O=[N+]([O-])C(Br)(CO)CO
active: [4] 32.6 µM | [6] 30.5 µM | [7] 28.9 µM | [8] 16.5 µM
not listed: [10]
inactive: all other assays above

Nc1ccc(Cc2ccc(N)cc2)cc1
not listed: [3] | [10]
inactive: all other assays above

CCCSC(=O)N(CCC)CCC
active: [1] 132 µM | [3] 34.1 µM
not listed: [2] | [10]
inactive: all other assays above

Nc1ccc(N=Nc2ccccc2)cc1
not listed: [3] | [9]
inactive: all other assays above

[Cl-].[Cl-].[Hg+2]
active: [4] 36.7 µM | [5] 31 µM | [7] 30.7 µM | [8] 30 µM
not listed: [10]
inactive: all other assays above

c1ccc(NNc2ccccc2)cc1
active: [3] 100 µM
not listed: [10]
inactive: all other assays above

Oc1ccc2ccc3cccc4ccc1c2c34
active: [3] 43.3 µM | [4] 29.9 µM | [5] 32.4 µM | [6] 29.7 µM | [7] 14.2 µM | [8] 26.6 µM
inactive: [1] | [2]

CC(C)(OOC(C)(C)c1ccccc1)c1ccccc1
active: [3] 12.4 µM | [4] 26.1 µM | [6] 15.8 µM | [7] 26.5 µM | [8] 24.6 µM
inactive: [1] | [2] | [5]

CN(C)c1ccc(C(=O)c2ccc(N(C)C)cc2)cc1
inactive: [1] | [3] | [4] | [5] | [7]
active: [6] 2.3 µM | [8] 20 µM

OCCCBr
not listed: [2]
inactive: all other assays above

CCCCCCCCn1sccc1=O
inactive: [1]
active: [3] 15.4 µM | [4] 12.6 µM | [5] 8.59 µM | [6] 9.73 µM | [7] 8.07 µM | [8] 5.11 µM

O=C(O)C1C2CCC(O2)C1C(=O)O (stereo unspecified)
active: [4] 18.6 µM
inactive: all other assays above

[As]#[In]
inactive: all assays above

Nc1ccc(Oc2ccc(N)cc2)cc1
not listed: [3] | [9]
inactive: all other assays above

CS(=O)(=O)NC(=O)c1cc(Oc2ccc(C(F)(F)F)cc2Cl)ccc1[N+](=O)[O-]
not listed: [9]
inactive: all other assays above

ClC1=C(Cl)[C@]2(Cl)[C@H]3[C@H]([C@@H]4C=C[C@H]3C4)[C@@]1(Cl)C2(Cl)Cl
inactive: [1] | [2] | [9] | [5]
active: [3] 10.4 µM | [4] 30.9 µM | [6] 32.2 µM | [7] 24.2 µM | [8] 24.9 µM | [10] 28.8 µM

O=C1CCCO1
not listed: [3]
inactive: all other assays above

O=Cc1ccco1
not listed: [9] | [10]
inactive: all other assays above

N#CC(Br)(Br)C(N)=O
active: [3] 10 µM
not listed: [2]
inactive: all other assays above

CC(O)CCO (stereo unspecified)
active: [3] 6.17 µM
not listed: [2]
inactive: all other assays above

Cc1ccc(N)cc1
not listed: [2]
inactive: all other assays above

CCOc1cccc(C2(N3CCN(c4ccccc4)CC3)CCC(C)CC2)c1 (stereo unspecified)
not listed: [2] | [9] | [10]
inactive: all other assays above

OCCCl
not listed: [2]
inactive: all other assays above

Nc1ccc([N+](=O)[O-])cc1
not listed: [10]
inactive: all other assays above

CC(C)N(Cc1ccccc1)C(=O)C(C)(C)C
not listed: [2] | [9]
inactive: all other assays above

Cn1cc(-c2ccccc2)c(=O)c(-c2cccc(C(F)(F)F)c2)c1
not listed: [2] | [3] | [9]
inactive: all other assays above

Oc1ccccc1Cl
not listed: [1] | [9] | [10]
inactive: all other assays above

C[C@]12C=CC3=C4CCC(=O)C=C4CC[C@H]3[C@@H]1CC[C@@H]2O
active: [4] 9.4 µM | [8] 20 µM
not listed: [1] | [10]
inactive: all other assays above

CO[C@@H]1[C@H](OC(=O)NC(=O)CCl)CC[C@]2(CO2)[C@H]1[C@@]1(C)O[C@@H]1CC=C(C)C
active: [4] 5.16 µM | [8] 8.98 µM
not listed: [1] | [10]
inactive: all other assays above

Clc1ccc(Cl)c(Cl)c1
inactive: [1] | [4] | [5] | [6] | [7] | [8]

ClC1=C(Cl)C2(Cl)C3C(Cl)C=CC3C1(Cl)C2(Cl)Cl (stereo unspecified)
inactive: [2] | [3]
active: [4] 26.8 µM | [5] 28.6 µM | [6] 30 µM | [7] 24.1 µM | [8] 22.7 µM

CCCCOC(=O)c1ccccc1C(=O)OCc1ccccc1
active: [7] 11.8 µM
not listed: [1] | [9] | [10]
inactive: all other assays above

Cc1cc(N=Nc2ccccc2C)ccc1N
active: [6] 10.8 µM | [8] 27.5 µM | [10] 20 µM
not listed: [1]
inactive: all other assays above

CCCCCCCCOC(=O)c1ccc(C(=O)OCCCCCCCC)c(C(=O)OCCCCCCCC)c1
active: [3] 65.4 µM
not listed: [1] | [9]
inactive: all other assays above

O=[N+]([O-])c1ccc(Oc2ccc(Cl)cc2Cl)cc1
active: [4] 20 µM | [6] 27.8 µM | [7] 10.3 µM | [8] 30.5 µM
inactive: [2] | [3] | [9] | [5]

C1=Cc2cccc3cccc1c23
not listed: [1] | [10]
inactive: all other assays above

— PubChem BioAssay (EPA / NIEHS)
